This is an account of results in PubChem BioAssay (NCI).

About 83,000 compounds went through this panel and 20% of them were active in at least one assay; those are over-represented in the sample as a whole.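 Values shown are percent growth following 48 h exposure of cells in 96-well plates to a single concentration of compound; below 10 was considered active.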 Unmarked numbers belong to inactive results. Calls of active or inactive are those of the source.

Test in all cases: NCI-60 one-dose screen, 48 h (100 = growth as untreated, 0 = no growth, -100 = all killed)
Holding throughout (conditions): 10 µM unless noted

The subject of test [1] is NCI-H23 lung.
Test [2] deals with NCI-H226 lung.
The test system of test [3] is NCI-H322M lung.
The test system of test [4] is HOP-62 NSCLC.
Test [5] has as its system NCI-H460 lung.
The subject of test [6] is HOP-92 NSCLC.
The test system of test [7] is NCI-H522 lung.
Test [8] has as its system A549/ATCC NSCLC.
Test [9] deals with 786-0 renal.
The subject of test [10] is COLO 205 colon.

Regarding `Cn1cc(C(=O)c2nc(-c3c[nH]c4ccccc34)no2)c2ccccc21`, the growth was 65.6% in test [1]; 57.3% in [2]; 68.2% in test [3]; 78.9% in test [4]; 35.2% in test [5]; 63.8% in [6]. For the same compound, the growth was 56.5% in test [7], 73.7% in test [8], 98.4% in test [9] and 56% in test [10].

In the case of `OC(COc1cccc2ccccc12)CN1CCN(c2ccccc2Cl)CC1` (stereo not given), the growth is 80.3% in test [1]; 106% in [2]; 95.5% in test [3]; 88% in test [4]; 91.1% in [5]; 74.5% in test [6]. Further, the growth in test [7] is 98.8%; in [8] it was 96.6%; in [9] it was 91.4%; in [10], 104%.

For the compound `Cc1cc(N2CCCC2)nc(NC2CCCC(Nc3ccnc4cc(Cl)ccc34)C2)n1` (stereo not given), the growth is -41.4% (active) in test [1]; -56.2% (active) in [2]; -42.6% (active) in [3]; -84.4% (active) in test [4]; -66.3% (active) in [5]; -82.7% (active) in [6]. The growth is -76.3% (active) in [7], -88.6% (active) in test [8], -91.1% (active) in test [9] and -90.7% (active) in [10].

Take `N#Cc1c(-c2ccc(Cl)cc2)nc(N/N=C/c2cccc(Br)c2)nc1N1CCOCC1`: the growth in test [1] was 98.3%; in test [2], 92.3%; in [3] it was 90.6%; in [4], 90.9%; in test [5] it was 87%; in test [6], 71.2%. Also, the growth in test [7] is 91.1%; in test [8], 80.4%; in test [9] it was 61.8%; in test [10], 44%.

Take `CCc1c(Nc2ccccc2C)nc(N)[nH]c1=O`: the growth in test [1] was 117%; in test [2] it was 103%; in test [3], 103%; in test [4], 100%; in test [5], 108%; in test [6], 93.7%. The growth was 99% in [7], 114% in test [8], 109% in test [9] and 109% in test [10].

In the case of `CC(O)CN(CC(C)O)c1ccc2c(c1)Cc1cc([N+](=O)[O-])ccc1-2` (stereo not given), the growth in test [1] is 93.5%; in test [2], 101%; in test [3], 65.8%; in test [4] it was 102%; in test [5], 104%; in test [6], 88.7%. In addition, the growth was 80% in test [7], 119% in test [8], 107% in test [9] and 104% in test [10].

For the compound `O=S(=O)(Nc1ccc(OC(F)F)cc1)c1ccc(-c2cnc(C3CC3)o2)cc1`, the growth is 73.4% in test [1]; 74.1% in test [2]; 95.7% in test [3]; 66.6% in [4]; 79.1% in test [5]; 59.3% in test [6]. In addition, the growth was 43% in test [7], 60.4% in [8], 84% in [9] and 97.2% in [10].

Regarding `CSc1ccc(SC2c3ccc(C)cc3Oc3nc(N)c(C#N)c(N)c32)cc1` (stereo not given), the growth in test [1] is -74.2% (active); in test [2], -88.7% (active); in [3] it was -20.9% (active); in [4], -27.8% (active); in test [5], -72.5% (active); in [6] it was -67.6% (active). The growth in test [7] was -91.1% (active); in test [8] it was 0.603% (active); in [9], -96.6% (active); in [10], -76.7% (active).

In the case of `COc1ccc(NC2=C(Sc3nc(C)cc(C)n3)C(=O)N(Cc3ccccc3)C2=O)cc1Cl`, the growth in test [1] was 84.5% [30 µM]; in [2] it was 79.9% [30 µM]; in test [3], 111% [30 µM]; in test [4], 96.3% [30 µM]; in test [5] it was 60.7% [30 µM]; in test [6], 26.9% [30 µM]. Further, the growth in [7] is 85.7% [30 µM]; in test [8] it was 74.3% [30 µM]; in [9], 80.4% [30 µM]; in test [10], 110% [30 µM].

As for `COc1ccc(C(=O)COc2ccc(/C=C3\Oc4ccc(OC)cc4C3=O)cc2)cc1`, the growth was 100% in [1]; 89.5% in [2]; 100% in [3]; 115% in [4]; 124% in test [5]; 63.4% in [6]. Further, the growth in test [7] was -29.6% (active); in [8] it was 105%; in test [9] it was 114%; in test [10], 128%.

As for `Cc1ncc(C(=O)Nc2ccc(CN3CCN(C)CC3)c(C(F)(F)F)c2)cc1C#Cc1cnc2cccnn12`, the growth in [1] was -38.4% (active); in test [2], -56.8% (active); in test [3], -1.83% (active); in test [4], 4.59% (active); in test [5] it was -53.1% (active); in [6], -4.77% (active). The growth was -18.9% (active) in test [7], -2.38% (active) in test [8], 1.06% (active) in test [9] and -41.5% (active) in [10].

As to `CS(=O)(=O)c1ccc(-n2nc(-c3ccc(Br)cc3)c3ccccc3c2=O)cc1`, the growth was 95% in [1]; 100% in [2]; 109% in test [3]; 97.2% in [4]; 99.1% in test [5]; 85.7% in test [6]. The growth was 97% in test [7], 97.9% in [8], 121% in test [9] and 103% in test [10].

Regarding `Oc1cccc2ccc(N/N=C/c3cc(CN4CCOCC4)c(O)c4ncccc34)nc12`, the growth was -2.08% (active) in [1]; 26.5% in test [2]; 27.7% in test [3]; 7.13% (active) in test [4]; -7.47% (active) in [5]; 43.5% in test [6]. Also, the growth in test [7] was -13.7% (active); in [8], 5.15% (active); in test [9] it was 19.4%; in test [10], 12.2%.

Consider `Cn1cc(C(=O)c2nc(-c3c[nH]c4ccc(F)cc34)no2)c2cc(F)ccc21`, for which the growth in [1] is 88%; in [2] it was 69.5%; in test [3] it was 93.6%; in test [4] it was 91.2%; in test [5] it was 96.4%; in test [6], 85.5%. For the same compound, the growth in [7] is 80.1%; in test [8], 104%; in [9], 103%; in test [10], 94.5%.

On to `C=CC(=O)Nc1cccc(-c2nc(SC)nc(NCCc3ccc(OC)c(OC)c3)c2C#N)c1`, for which the growth in test [1] was 47.6%; in test [2], 40.8%; in [3] it was 90.9%; in test [4], 75.1%; in test [5], 74.6%; in [6] it was 62.2%. In addition, the growth in test [7] was 39.2%; in test [8] it was 46.9%; in test [9] it was 68.2%; in test [10] it was 77.8%.

With `O=S(=O)(Nc1ccc(NS(=O)(=O)c2ccccc2)c(Cl)c1)c1ccccc1`, the growth was 103% in [1]; 102% in [2]; 115% in test [3]; 110% in [4]; 102% in test [5]; 95.3% in test [6]. Besides, the growth is 77.7% in test [7], 101% in test [8], 103% in test [9] and 114% in test [10].

Regarding `CC(C)(O)c1cn(CCCCN2C(=O)C(=O)c3ccccc32)nn1`, the growth in test [1] was 95.8%; in test [2], 94.8%; in test [3], 108%; in test [4], 94.8%; in test [5], 102%; in test [6] it was 102%. Further, the growth in test [7] is 87.4%; in test [8], 99.7%; in test [9] it was 98.3%; in test [10] it was 112%.

`COc1cccc(-c2nc3sccn3c2-c2ccnc(NCCCNS(=O)(=O)c3c(Cl)cccc3Cl)c2)c1`: the growth in test [1] was 60.3%; in [2], 51.8%; in [3], 90.5%; in test [4], 85.6%; in test [5], 67.4%; in test [6] it was 49.6%. For the same compound, the growth in test [7] was 60.6%; in test [8], 60.3%; in test [9], 70.4%; in test [10], 55.9%.

Regarding `Fc1ccc(CNc2cccc3[nH]c(C(F)(F)F)nc23)cc1`, the growth in test [1] was 99.1%; in test [2], 93.1%; in test [3], 104%; in [4], 80.3%; in test [5] it was 83%; in [6] it was -9.4% (active). Moreover, the growth in [7] is 79.7%; in [8], 89.2%; in test [9], 110%; in test [10] it was 102%.

For the compound `COC(=O)c1cccc(NC(=O)c2ccc(-c3cccc(N)c3)o2)c1`, the growth in test [1] is 97.5%; in [2], 85.8%; in test [3], 101%; in test [4], 104%; in [5], 102%; in [6] it was 106%. Further, the growth was 81.8% in [7], 100% in test [8], 109% in test [9] and 112% in test [10].

For `C#CCOc1ccc2ncnc(N3CCC(NC(=O)CCl)CC3)c2c1`, the growth in test [1] was 71.6% [8.25 µM]; in test [2], 2.28% [8.25 µM] (active); in test [3], 88.1% [8.25 µM]; in [4], 68.2% [8.25 µM]; in test [5] it was 81.5% [8.25 µM]; in [6], 56.8% [8.25 µM]. The growth in [7] is 55.6% [8.25 µM]; in test [8] it was 75.7% [8.25 µM]; in test [9], 45.8% [8.25 µM]; in test [10], 82.5% [8.25 µM].

With `Cc1cc(N[C@@H]2CCC[C@H](Nc3ccnc4cc(Cl)ccc34)C2)nc(N2CCCCCC2)n1`, the growth in test [1] was -30.3% (active); in test [2], -38.9% (active); in test [3], -37.8% (active); in [4], -69.7% (active); in test [5], -70.9% (active); in test [6], -77.7% (active). In addition, the growth is -61.5% (active) in test [7], -48.9% (active) in [8], -96.1% (active) in test [9] and -79.3% (active) in [10].
